# Bioassay records as filed in PubChem.
# The list is not random: actives were taken first. Their share in the collection is about 2.4%.
# Cruzain Triton: blocks cruzain activity in presence of Triton detergent. P25779. purified cruzain, Z-FR-AMC fluorescence, 0.01% Triton. Potency, µM, actives largely listed as inhibitors. 0.43% of 200,000 active; further: nearly all actives have a fitted effect of over 40% in size
# Target sequence (P25779 123-467 limits assumed): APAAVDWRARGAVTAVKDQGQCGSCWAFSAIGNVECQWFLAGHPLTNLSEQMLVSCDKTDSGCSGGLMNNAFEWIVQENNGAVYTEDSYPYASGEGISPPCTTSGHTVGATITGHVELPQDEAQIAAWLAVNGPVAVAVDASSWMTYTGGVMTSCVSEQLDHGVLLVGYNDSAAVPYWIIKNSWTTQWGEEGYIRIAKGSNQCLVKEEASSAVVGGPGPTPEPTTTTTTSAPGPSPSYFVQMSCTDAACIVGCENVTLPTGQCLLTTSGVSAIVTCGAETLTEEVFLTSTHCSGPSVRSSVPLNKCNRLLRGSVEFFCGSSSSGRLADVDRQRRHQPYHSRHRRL
#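 Read-out: AMC fluorescence (360 nm excitation, 450 nm emission), four reads over 2 min, first-to-third difference used. Conditions: cruzain 1.5 nM, Z-FR-AMC 2 uM, pH 5.5 acetate, 5 mM DTT, 0.01% Triton X-100.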
# Cruzain noTriton: cruzain (T. cruzi) inhibition without detergent | purified cruzain, Z-FR-AMC fluorescence, no detergent | Potency, µM, hits mostly inhibitors | 2.3% of 200,000 active | AID 1476; further: nearly all actives have a fitted effect of over 40% in size
#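 Detergent-free condition (0.00005% Triton X-100) in acetate buffer pH 5.5 with DTT. 1.5 nM enzyme and compound were pre-mixed 15 min, then 2 uM Z-FR-AMC substrate added; reaction progress from fluorescence change between first and third reads (60 s).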
# Hits are given with their value; n = inactive; u = inconclusive. The call rests on the fitted dose curve; in most records, active means well fitted curve in the direction sought with a large enough effect; inconclusive means small, poorly fitted or top-dose-only effect, or another doubt; inactive means no such curve, though single readings can be large; an effect the other way counts as inactive or inconclusive.
SMILES,Cruzain Triton,Cruzain noTriton
O=C(c1ccc(Br)o1)N1CCN(Cc2ccc3c(c2)OCO3)CC1,n,n
CCN(CC)C(=O)CN(C#N)c1nc(OC)nc(N(C)C)n1,n,n
COC(=O)c1cc2sc(Cl)cc2n1CC(=O)Nc1cccc(SC)c1,n,25.1µM
Cc1cc2c(cc1NC(=O)c1ccccc1Cl)n(C)c(=O)c(=O)n2C,n,n
Cc1ccccc1NC(=O)/C(=C/c1ccccc1)c1ccccc1,n,n
O=[N+]([O-])c1ccc(-c2nc(-c3cccs3)c(-c3cccs3)[nH]2)cc1,n,31.6µM
CCN(CC)c1ccc(/C=c2/sc3nnc(-c4ccccc4C)n3c2=O)cc1,n,u
COC(=O)c1sc2ccccc2c1S(=O)(=O)N1CCN(c2ccc(C(C)=O)cc2)CC1,n,u
Cc1oc2cc3oc(=O)c(CCC(=O)NCCc4ccccc4F)c(C)c3cc2c1C,n,n
Cc1ccc(-c2nnn(CC(=O)Nc3ccc4nn(-c5ccccc5)nc4c3)n2)o1,n,10µM
Cc1ccc(C)c(CN2C(=O)c3ccccc3S(=O)c3ccc(C(=O)NCCc4ccc(Cl)cc4)cc32)c1 (stereo not drawn),n,6.3µM
CCOc1ccccc1C(=O)N1CCc2cc(OC)c(OC)cc2C1COc1ccc2c(C)cc(=O)oc2c1 (stereo not drawn),n,n
CCc1ccc(-n2c(SCC(=O)NC(C)CC)nc3n[nH]c(C)c3c2=N)cc1 (stereo not drawn),n,u
CCN(CC)c1ccc(N2C(=O)/C(=C\c3cccs3)SC2=S)cc1,n,25.1µM
Cc1cccc(C)c1Nc1sc(C(=O)c2ccccc2)c(N)c1S(=O)(=O)c1ccccc1,n,15.8µM
COc1ccc(/C=C(\C#N)c2nc3ccc(C)cc3[nH]2)cc1Oc1ccc(C(F)(F)F)cc1[N+](=O)[O-],n,5µM
O=S(=O)(c1ccc(Cl)cc1)c1nc(-c2cccs2)oc1N1CCCCC1,n,n
Cc1ccc(NC(=O)CN2C(=O)CCc3cc(S(=O)(=O)N4CCOCC4)ccc32)cc1N(C)C,n,n
CCc1cc(=O)oc2cc(C)c(CN3CCCC3)c(O)c12,n,n
Cc1c(/C=C(\C#N)C(=O)Nc2cccc(Cl)c2)c2ccccc2n1Cc1ccccc1,n,4µM
Cc1ccc(-c2csc(C3C(N)=NC(S)=C(C#N)C34CCCCC4)n2)cc1 (stereo not drawn),n,16µM
O=S(=O)(NCCSc1nnnn1-c1ccccc1)c1ccc(F)cc1,n,n
Cc1ccc(S(=O)(=O)c2nc(-c3ccccc3F)oc2N2CCCCC2)cc1,n,n
Cc1cccc(NC(=O)/C=C/c2ccc([N+](=O)[O-])s2)c1,n,u
CCC1CN(C(=O)C2CCN(S(=O)(=O)c3c(C)noc3/C=C/c3ccccc3F)CC2)c2cc(Cl)ccc2O1 (stereo not drawn),n,3.2µM
SMILES,Cruzain Triton,Cruzain noTriton
Cc1nn(-c2ccccc2)c(OC(=O)c2ccccc2)c1S(=O)(=O)c1ccccc1,n,n
Cc1cc(C)c(Cn2c(C)c(CNCc3ccccc3C)c(C(=O)O)c2C)c(C)c1,n,n
COc1ncc2nc(-c3ccc(F)cc3)c(=O)n(C)c2n1,n,n
CCc1cccc(C)c1NC(=O)CSc1nc2ccc(N3C(=O)c4ccccc4C3=O)cc2s1,n,u
Cc1ccc(NC(=O)c2nn(C34CC5CC(CC(C5)C3)C4)cc2[N+](=O)[O-])cc1,n,u
Cc1ccc(NC(=O)c2ccc(OC(=O)C(C)Oc3ccc(Cl)cc3C)cc2)cc1 (stereo not drawn),n,7.94µM
COc1c(N2C[C@@H]3CCCN[C@H]3C2)c(F)cc2c(=O)c(C(=O)O)cn(C3CC3)c12,n,n
Cc1ccc2c(=O)c(C(=O)c3ccc(F)cc3)cn(CC(=O)NCc3ccccc3)c2n1,n,n
Cc1nn2cc(-c3ccc(-c4ccccc4)cc3)nc2s1,n,13µM
COc1ccc(Cn2c(=O)n(-c3ccc(OC)cc3)c(=O)c3c2c2cc(OC)ccc2n3C)cc1,n,n
Cc1ccc(NC(=O)CN2C(=O)CCn3nc(-c4cccn4C)cc32)cc1,n,n
CS(=O)(=O)N1CCN(c2ccccc2NC(=O)c2cccc3ccccc23)CC1,n,n
O=C(NCc1ccco1)c1sc2cc(Cl)ccc2c1Cl,u,25µM
C/C1=C2N=C(/C=C3N=C(/C(C)=C4\[N-]C(C)(C5N=C1C(C)(CCC(=O)NCC(C)OP(=O)([O-])O[C@H]1C(O)C(n6cnc7cc(C)c(C)cc76)O[C@@H]1CO)C5CC(N)=O)C(C)(CC(N)=O)C4CCC(N)=O)C(C)(CC(N)=O)C\3CCC(N)=O)C(C)(C)C/2CCC(N)=O.[CH2-]C1OC(n2cnc3c(N)ncnc32)C(O)C1O.[Co] (stereo partly drawn),10µM,13µM
Cc1ccc2nc(N3CCN(c4ccccc4)CC3)c3nnnn3c2c1,n,n
Cc1cccc(N2CCN(C(=O)CN3CCSc4ccccc43)CC2C)c1 (stereo not drawn),n,n
Cc1ccc(S(=O)(=O)NNC(=S)NC(=O)c2ccc([N+](=O)[O-])cc2)cc1,u,4µM
Cc1ccccc1-c1noc(-c2ccccc2OCC(=O)Nc2cccc([N+](=O)[O-])c2)n1,n,n
COc1cc2c(cc1NC(=O)c1ccc(C)c([N+](=O)[O-])c1)oc1ccccc12,n,25.1µM
CN(C(=O)CSc1nc(C2CCCC2)nc2c1c(=O)n(C)c(=O)n2C)c1ccccc1,n,n
COc1ccc(Cl)cc1Nc1nc(-c2sc(NC(=O)c3ccccc3)nc2C)cs1,n,6.3µM
COc1ccc(C2CC(c3ccccc3)=NN2C(=O)COC(=O)c2cnc(Cl)c(Cl)c2)cc1 (stereo not drawn),n,5.01µM
NC1=NC([S][Hg][c]2ccc(N)cc2)c2ncn([C@@H]3O[C@H](CO)[C@@H](O)[C@@H]3O)c2N1 (stereo partly drawn),n,n
O=C(NCc1cccnc1)c1sc2cc(Cl)ccc2c1Cl,n,n
O=C(COc1ccccc1)Nc1ccc(OCc2cc(=O)n3ccsc3n2)cc1,n,n
SMILES,Cruzain Triton,Cruzain noTriton
CC(=O)NCC(=O)OCC(=O)c1ccccc1,n,n
CCOC(=O)CCc1c(C)c2ccc(OCc3nn[nH]n3)cc2oc1=O,n,n
O=C(CN(c1ccc(Cl)c(C(F)(F)F)c1)S(=O)(=O)c1ccccc1)N1CCc2ccccc2C1,n,n
O=P1(O)Oc2c(c(-c3ccccc3)cc3ccc4ccccc4c23)-c2c(-c3ccccc3)cc3ccc4ccccc4c3c2O1,25.1µM,n
CC[C@@H]1C(c2cccc(Cl)c2)=NN(c2ccc(Br)cc2)[C@H]1C(=O)N1CCOC1=O,n,u
Cc1ccc(N2C(=O)CSC23C(=O)N(Cc2ccccc2F)c2ccccc23)cc1F (stereo not drawn),n,n
Cc1cccc(-c2nc(C)c(CCNC(=O)c3cccs3)s2)c1,n,n
COCC(C)NC(C(=O)Nc1ccc(C)c(Cl)c1)c1ccccc1 (stereo not drawn),n,n
Clc1nc(-c2cccnc2)nc2scc(-c3ccccc3)c12,n,n
Cc1ccc(NC(=O)C(OC(=O)c2ccc(C=O)cc2)c2ccccc2)cc1Cl (stereo not drawn),n,25µM
COC(=O)c1sc2nc(SCc3ccccc3C#N)n(N)c(=O)c2c1C,n,32µM
c1ccc2c(c1)[nH]c1cnccc12,n,n
CCOC(=O)N1CCc2c(sc3c2c(=O)n(Cc2ccccc2)c(=O)n3CC(=O)Nc2cccc(CC)c2)C1,n,n
CCC(C)Sc1nc2c(cnn2-c2ccc(C)cc2)c(=O)[nH]1 (stereo not drawn),n,20µM
O=C(NCCc1cn2ccccc2n1)c1ccccc1F,n,u
CC(C)(C)OC(=O)N1CCC(c2c(C(=O)N3CCN(c4ccccc4F)CC3)cnn2C(C)(C)C)CC1,n,u
COc1cccc(Nc2nc(-c3sc(NC(=O)c4ccccc4)nc3C)cs2)c1,n,u
COc1ccc(Nc2c(-c3ccccn3)nc3ccc(Cl)cn23)cc1,n,n
CCn1c(=O)c2cc(C(=O)NCCCN3CCN(C)CC3)sc2c2ccccc21,n,n
CCOc1ccc(/C=C/c2nc(C#N)c(NCCCN(C)C)o2)cc1,n,u
CCOC(=O)c1c(-c2ccccc2)oc2ccc(OCc3ccc(C)cc3)cc12,n,n
COc1ccccc1NC(=O)C1=C(C)Nc2ncnn2C1c1ccc[nH]1 (stereo not drawn),n,n
CCOC(=O)C1=C(C)NC(=S)NC1c1ccc(OC(=O)c2ccco2)cc1 (stereo not drawn),n,u
N#Cc1c(NC(=O)CCN2C(=O)c3ccccc3C2=O)oc(-c2ccccc2)c1-c1ccccc1,n,u
